Assay outcomes from PubChem BioAssay.
The list is not random: actives were taken first. Their share in the collection is about 21%.
ClpP mod: qHTS Assay for Activators of ClpP; Potency, µM (highest dose often 57.5 µM), inactives show at the highest dose activity change, negative = active; purified B. subtilis ClpP, FRET peptide cleavage, 20 min; AID 651965, 2013; ATP-dependent Clp protease proteolytic subunit (Bacillus subtilis (strain 168)), P80244; hit rate 1.9% among 340,000; active = well fitted falling curve with a large enough effect; inconclusive = small, poorly fitted or top-dose-only effect; inactive = no such curve, though single readings can be large or run the other way; also: potency is read from the fitted curve at half-maximal effect; the source files actives as falling curves though it sought activators and does not explain the sign; nearly all actives have a fitted effect of over 65% in size
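FRET quenching reversal measured ClpP activation: 10 microg/mL B. subtilis ClpP at pH 8 with the FRET-FV decapeptide, read at 430 nm after 320 nm excitation. The 20-min minus 0-min signal was scaled between DMSO/no-enzyme wells and ADEP (5.8 microM final).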
DRD3 agonist: qHTS of D3 Dopamine Receptor Agonist: qHTS. D3R DiscoveRx beta-arrestin cells, luminescence, 90 min. hit rate 0.58% among 410,000. AID 652048, 2013. max activation, %; in the data active = max activation above about 30%; also: 0% is about no effect
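Agonist mode: compounds and dopamine controls were applied to plated cells for 90 min at 37 degrees C after an overnight attachment at 1500 cells/well. Luminescent read-out followed 30 - 60 minutes at room temperature with DiscoveRx detection reagent.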
D3 antag: qHTS of D3 Dopamine Receptor Antagonist: qHTS; max response, negative = inhibition, %; D3R cells, DiscoveRx beta-arrestin luminescence, antagonist mode; stronger effect = lower value; D(3) dopamine receptor (Homo sapiens), P35462; AID 652054, 2013; hit rate 2.5% among 360,000; in the data active = max response below about -50%; inconclusive = no clear call, values can overlap the other calls; also: % is scaled to controls: 0 for no effect and ±100 for the full control effect
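Cells expressing the human receptor were seeded at 1500 cells/well, incubated overnight at 37 degrees C in 5% CO2, then exposed to library compounds with dopamine controls for 90 minutes at 37 degrees C before luminescent detection.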
TDP1 cell noCPT: qHTS for Inhibitors of human tyrosyl-DNA phosphodiesterase 1 (TDP1): qHTS in cells in absence of CPT; hit rate 15% among 420,000; DT40 Tdp1-/- hTDP1 cells, no CPT, ATP luminescence, 48 h; Potency, µM (titrated, usually from 46.2 µM), without a hit: at the top dose activity change, negative = growth inhibition, actives largely listed as inhibitors; also: potency is read from the fitted curve at half-maximal effect; % is scaled to controls: 0 for no effect and ±100 for the full control effect; nearly all actives have a fitted effect of over 55% in size
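Camptothecin absent (DMSO only). Human TDP1-complemented DT40 knockout cells, 400 cells/well, 37 °C for minimum 48 hr; ATP measured via CellTiter-Glo, 30 min dark incubation, luminescence.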
IL-1B inflam inh: qHTS for Inhibitors of Inflammasome Signaling: IL-1-beta AlphaLISA Primary Screen. THP-1 LPS/ATP IL-1B secretion, AlphaLISA, 16 h; stronger effect = lower value. activity change, % at 57.5 µM. hit rate 4.7% among 360,000; in the data active = activity change below about -50%; inconclusive = mostly about -30% to -49%; also: % is scaled to controls: 0 for no effect and ±100 for the full control effect
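THP-1 cells pretreated 1 hr with compounds (up to 57.5 uM final), then stimulated with LPS (250 ng/mL final) plus ATP (1.25 mM final); secreted IL-1B measured by AlphaLISA after 16 hr, decreased signal indicating inhibition.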
DT40 TDP1 CPT: qHTS for Inhibitors of human tyrosyl-DNA phosphodiesterase 1 (TDP1): qHTS in cells in presence of CPT; chicken DT40 Tdp1-/-;hTDP1 cells + 20 nM CPT, ATP luminescence, 48 h; AID 686979, 2013; hit rate 12% among 420,000; Potency, µM (highest dose often 46.2 µM), inactives show at the top dose activity change, negative = growth inhibition, actives largely listed as inhibitors; also: potency is read from the fitted curve at half-maximal effect; % is scaled to controls: 0 for no effect and ±100 for the full control effect; nearly all actives have a fitted effect of over 55% in size
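Chicken DT40 Tdp1-/- cells complemented with human TDP1, 400 cells/well, exposed to compounds plus 20 nM camptothecin for at least 48 h at 37 C; viability read as ATP content by CellTiter-Glo luminescence.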
* marks the source's active call; other numbers are inactive results; ? = inconclusive; . = not tested or not shown; ! = not active in a repeat; [ ] = remark or other dose. Unless noted, calls follow the shape of the dose curve; as a rule, active = well fitted inhibition curve with a large enough effect; inconclusive = small, poorly fitted or top-dose-only effect; inactive = flat fitted curve, though single readings scatter.

SMILES	ClpP mod	DRD3 agonist	D3 antag	TDP1 cell noCPT	IL-1B inflam inh	DT40 TDP1 CPT
O=C(C1COc2ccccc2O1)N1CCN(c2nc3ccc([N+](=O)[O-])cc3s2)CC1 (stereo not drawn)	-2%	-6	10	23µM*	-7	?
CNc1ccccc1C(=O)OCC(=O)Nc1ccc2c(c1)OCO2	28µM*	5	-2	-4%	-18	-10%
CCN(CC)c1ccc(C(=O)NNC(=O)C2CCN(c3ncnc4sc(C)c(C)c34)CC2)cc1	-23%	4	60	?	-4	?
CC(C)Cc1ccc(S(=O)(=O)Nc2ccc3[nH]c(=O)[nH]c3c2)cc1	1%	-3	5	26µM*	9	16µM*!
COc1ccc2c(c1)c1c(c(=O)n(-c3cccc(Cl)c3)c(=O)n1C)n2C	0%	-7	.	-8%	.	-5%
CN(C)c1cccc(C(=O)n2cc(C(=O)c3cc(F)ccc3O)cn2)c1	48%	4	2	?	-12	-2%
COc1ccc(Br)cc1C(=O)NC(=S)Nc1ccc(CN2CCOCC2)cc1	-3%	4	55	13µM*	-68*	18µM*
COc1ncc2nc(-c3ccccc3)c(=O)n(CCc3ccccc3)c2n1	.	.	.	4%	.	1%
CCN(CC)S(=O)(=O)c1ccc2c(c1)c(=O)c(C(=O)N1CCN(c3cc(Cl)ccc3C)CC1)cn2C	-5%	-15	.	?	.	16µM*
COC(=O)/C(=C\c1ccc([N+](=O)[O-])cc1)NC(=O)c1ccccc1	.	-9	-16	-18%	39	-2%
O=c1[nH]c(SCc2ccccc2)ncc1S(=O)(=O)c1ccccc1	-2%	.	.	-15%	.	-1%
CCOc1ccc(CC(=O)NCC(=O)NCc2cc(=O)n(C)c(=O)n2C)cc1	0%	1	3	0%	3	6%
COc1ccc(NC(=O)Nc2ccc3nccnc3c2)cc1	-1%	-18	0	21µM*	-30	26µM*
COc1ccc(-n2nc3c(N4CCC(C(=O)NCc5cccc(F)c5)CC4)nnc(C)c3c2C)cc1	4%	-14	.	10µM*	.	9.2µM*
Cc1ccc(NC(=O)CCC(=O)N2Cc3ccccc3Oc3ncccc32)c(C)c1	-2%	0	.	?	.	?
COc1cccc(C(=O)N(Cc2nc(-c3ccc(C)cc3)no2)C(C)C)c1	-1%	-4	8	?	-1	18µM*
COC(=O)c1c(NC(=O)CC2SC(N)=NC2=O)sc2c1CCC(C(C)(C)C)C2 (stereo not drawn)	?	0	37	?	-53*	?
COc1ccc(-c2cc(NC=O)c3ncc(-c4cccc(C(=O)N(C)C)c4)n3c2)cn1	?	-7	-11	16µM*	-8	23µM*
c1ccc(NN(Cc2ccccn2)c2ccccc2)cc1	-2%	1	16	?	3	-2%
COc1cccc(C2CNC3(CCCC(C)C3)c3[nH]c4ccccc4c32)c1OC (stereo not drawn)	-1%	-12	-14	23µM*	?	?
Cc1cc(C(=O)N2CCC(C)(C(=O)NS(=O)(=O)C3CC3)C2)n(C(C)(C)C)n1 (stereo not drawn)	0%	5	3	26%	0	1%
COc1cc(/C=C/C(=O)N2CCN(CC(O)COc3ccccc3)CC2)cc(OC)c1OC (stereo not drawn)	?	-15	-10	21µM*	-6	?
NC(=O)SCC(=O)Nc1ccc(Cl)c(Cl)c1	-1%	1	0	23µM*	-103*	9.2µM*
COc1ccc(NC(=O)N2CC[C@@]3(CCCN(C(=O)c4csnn4)C3)C2)cc1	.	.	.	-14%	.	2%
COCCn1c(SCC(=O)Nc2c(C)n(C)n(-c3ccccc3)c2=O)nc2ccccc2c1=O	0%	4	-16	-8%	-3	-11%
SMILES	ClpP mod	DRD3 agonist	D3 antag	TDP1 cell noCPT	IL-1B inflam inh	DT40 TDP1 CPT
CN(C(=O)CSc1nncn1-c1ccccc1)C1CCS(=O)(=O)C1 (stereo not drawn)	.	-2	-54*	0%	-14	0%
CCCCn1c(SCC(=O)NC(=O)Cc2ccccc2)nc2ccccc2c1=O	-1%	-4	-14	6%	15	-13%
CC1=C/C(=N\NC(=O)c2ccccc2)CC1	.	-4	-5	1%	0	1%
COc1ccc(F)cc1C(=O)C1CCCN(Cc2ccc3c(c2)OCCO3)C1 (stereo not drawn)	-11%	-3	-105*	?	-3	?
CN(C)C(=O)COC(=O)c1cccc(CN2C(=O)c3ccccc3C2=O)c1	.	-4	-1	-24%	7	19%
CN[C@H]1CCc2cc(OC)c(OC)c(OC)c2-c2ccc(N(C)CC(OC)OC)c(=O)cc21	1%	-4	-18	6.5µM*	48	7.3µM*
COc1cccc(CN2CC(C(=O)N(C)Cc3ccc(C)cc3)CCC2=O)c1 (stereo not drawn)	-1%	1	1	-8%	-4	-19%
O=C(COC(=O)c1cccnc1Cl)NC(=O)c1ccc(OC(F)F)cc1	0%	-9	-53*	-5%	1	5%
COc1ccc(-c2c(-c3ccsc3)oc(=O)c3cc(OC)c(OC)cc23)cn1	-27%	9	15	?	-2	?
O=C(Nc1cc(C(F)(F)F)ccc1N1CCCCC1)c1cccc([N+](=O)[O-])c1	2%	6	36	16µM*	-2	?
Cc1ccc(N2CC(C(=O)Nc3ccccc3OC(F)F)CC2=O)cc1 (stereo not drawn)	0%	-9	-20	-14%	0	?
CCOC(=O)c1cc2c(C)n(-c3ccc(N(C)C)cc3)c(C)c2cc(C(=O)OCC)c1=O	0%	57*	28	?	5	?
